Experimental findings from PubChem BioAssay AID463173 (ICCB-Longwood Screening Facility, Harvard Medical School, 2010) are described below.

Structures are written as SMILES. The campaign covered roughly 52,000 compounds. About 1,700 (3.3%) were called active. Rule as the data show it: active = survival mostly below about 52% (no sharp cut-off); inactive = mostly above about 56%. The entries come from a sample that favours actives as a whole.

For this test, the system named is Wild type. Nature of the test: growth inhibition of S. aureus wild type versus tarO mutant, primary screen, teichoic acid synthesis inhibitors, RN4220, OD600 (AID 463173). The conditions noted are these: S. aureus RN4220 wild type/DeltatarO growth, OD600, 18 h, stronger effect = lower value, screened at 18.75 µg/mL (by protocol).
As to `c1ccc(-c2nc3cc(Cc4ccc5oc(-c6ccccn6)nc5c4)ccc3o2)nc1`, the survival is 113% (inactive). The result for `Cc1ccc(S(=O)(=O)N2CCN(Cc3cc(=O)n4nc(-c5ccccc5Cl)sc4n3)CC2)cc1` reads 64% (inactive); that for `Cc1cccc(NC(=O)c2cc3c(=O)n(Cc4cccnc4)ccc3nc2C)c1`, -3% (active). On to `CN(C)c1ccc(NC(=O)CSc2nc3ccsc3c(=O)n2CCCCCC(=O)O)cc1`, for which the survival is 70% (inactive). Then `Cc1ccc(NC(=O)NCC2CCN(Cc3cccc(Cl)c3)CC2)cc1Cl`, with -6% (active); and `CCOc1ccc(C2C(=O)N(C3CCCCC3)CC(=O)N2CCc2ccccc2)cc1OC` (centres undefined), with 117% (inactive). Turning to `Cc1ccc(NS(=O)(=O)c2ccc3c(c2)NC(=O)C(C)C(=O)N3)cc1F` (centres undefined), the survival was 86% (inactive). Take `COc1ccc(Cn2ccc3nc(C)c(C(=O)Nc4ccc(F)cc4)cc3c2=O)cc1`: the survival was -3% (active). Take `CCCCNC(=O)c1cc(-c2ccc(OC)cc2)nc2n[nH]c(-c3cccc([N+](=O)[O-])c3)c12`: the survival was 80% (inactive).

For `Cc1ccc(Nc2c(-c3ccc(C)cc3)nc3ccc(C)cn23)cc1`, the survival was 121% (inactive). Then `Cc1ccccc1NS(=O)(=O)c1ccc2[nH]cc(C(=O)N3CCCCC3)c(=O)c2c1`, with 68% (inactive). The result for `O=C(CSc1ncc2c(n1)-c1cc(Cl)ccc1N(Cc1ccccc1)S2(=O)=O)NCCc1ccccc1` reads 113% (inactive); that for `CCOCCc1nn2c(=O)cc(COC(=O)c3ccco3)nc2s1`, 85% (inactive). Regarding `COc1ccc(CNC(=O)C2CCCCN2S(=O)(=O)c2ccc(F)cc2)cc1` (centres undefined), the survival is 87% (inactive). As for `O=C(NCc1ccccc1)N(Cc1cccnc1)Cc1cc2cc3c(cc2[nH]c1=O)OCCO3`, the survival was 102% (inactive). The result for `CCOc1ccccc1CNS(=O)(=O)c1ccc2[nH]c(=O)ccc2c1` reads 71% (inactive); that for `CCOC(=O)c1cnc2c(Cl)cc(Cl)cc2c1Nc1cc(C(=O)O)ccc1C`, 61% (inactive). The result for `CCC(C)NC(=O)c1c(C)oc2nc(C)nc(N3CCOCC3)c12` (centres undefined) reads 88% (inactive); that for `COc1ccc(OC)c(Nc2nc3ccccc3nc2-n2nc(C)cc2C)c1`, 10% (active); that for `Cc1cc(OCC(=O)Nc2ccc(C(=O)OC3CCCCC3)cc2)cc(C)c1Cl`, 52% (inactive). `COc1cc(OC)c(NS(=O)(=O)c2c(C(=O)N3CCCCCC3)c(C)n(C)c2C)cc1Cl`: the survival is 54% (inactive). Then `COc1ccc(-c2cccc(NS(=O)(=O)c3ccc(C)s3)c2)nn1`, with 91% (inactive); and `COc1c(C)cccc1C(=O)Nc1ccc(Cl)c(-c2nc3cc(C)ccc3o2)c1`, with -6% (active); and `O=C(Nc1cccc2cccnc12)c1cccc2c(Br)cccc12`, with 77% (inactive). Then `CCc1ccc(NC(=O)N(Cc2c[nH]c3ccccc23)C2CCCCCC2)cc1`, with 127% (inactive). In the case of `CCOC(=O)c1ccc(NC(=O)CSc2nc(C)c(Cc3ccccc3)c(=O)[nH]2)cc1`, the survival is 80% (inactive).

As for `Cc1nc2ccccc2c(=O)n1/N=C1\C(=O)N(C)c2ccccc21`, the survival is 108% (inactive). The result for `CCOc1ccc(-c2nc(CSCC(=O)N3CCN(c4ccc(F)cc4)CC3)c(C)o2)cc1` reads 113% (inactive); that for `COc1ccc(CNC(=O)CCCn2nc(C)c3c(C)n(-c4ccc(C)cc4)nc3c2=O)cc1OC`, 71% (inactive); that for `CCOC(=O)c1ccc(NC(=O)c2cc3sccc3n2Cc2ccc(Cl)cc2)cc1`, 87% (inactive). Then `CCCc1cc(=O)oc2cc(C)c3c(-c4ccccc4)coc3c12`, with 66% (inactive); and `Cc1nc(CC(=O)Nc2ccc(C)c(C)c2)cs1`, with 80% (inactive). Then `Cc1sc2c(c1C)c(=O)n(CCc1ccccc1)c(=O)n2Cc1ccc(F)cc1`, with 50% (inactive); and `Cc1ccc(CN2c3ccccc3-c3nc(SCC(=O)NCCc4ccccc4)ncc3S2(=O)=O)cc1`, with 14% (active); and `Cc1ccccc1-c1ccnc2c(-c3ccc(F)cc3)c(C)nn12`, with -13% (active).

On to `O=C(CN1C(=O)CSC1=O)NC1CCCCC1`, for which the survival was 104% (inactive). As to `Cc1ccc2cccc(NC(=O)COc3cc(C)c(Cl)c(C)c3)c2n1`, the survival was 82% (inactive).

Turning to `OC1N(CN2CCN(c3ccccc3F)CC2)c2ccccc2C12OCCCO2` (centres undefined), the survival was 104% (inactive). Regarding `Cc1ccc(Cl)cc1-n1c(=O)c2sc3ccccc3c2n(Cc2ccccc2)c1=O`, the survival is 77% (inactive). Regarding `Cc1ccccc1NC(=O)c1cc2c(-c3ccccc3)nn(-c3ccccc3)c2s1`, the survival is 86% (inactive). For `CC(C)c1ccc2oc(-c3ccc(Cl)c(NC(=O)c4cccs4)c3)nc2c1`, the survival was 2% (active). For `Cc1ccc(Nc2nc3ccccc3c3nncn23)cc1C`, the survival was 3% (active). For `CCOC(=O)c1c(NC(=O)COc2ccc(OC)cc2)sc(C(=O)N(CC)CC)c1C`, the survival was -8% (active). As to `Cc1ccc(-c2nc(CS(=O)CC(=O)N3CCN(c4ccccc4)CC3)c(C)o2)cc1` (centres undefined), the survival was 88% (inactive). Regarding `Cc1cc(Cl)ccc1NS(=O)(=O)c1c(C(=O)N2CCC(C)CC2)c(C)n(C)c1C`, the survival is 14% (active). Take `COc1ccc(CCNS(=O)(=O)c2cc(-c3onc(C)c3C)ccc2OC)cc1OC`: the survival was -3% (active). The result for `COc1ccc(NS(=O)(=O)c2ccc3c(c2)n(C)c(=O)c(=O)n3C)cc1Cl` reads 77% (inactive). The result for `CCOC(=O)c1c(NC(=O)COc2ccc(F)cc2)sc2c1CCC(C)C2` (centres undefined) reads 69% (inactive); that for `CCOc1ccc2nc(Cl)c(CN(Cc3ccco3)C(=O)N(C)C)cc2c1`, 109% (inactive); that for `O=C(Nc1nc2c(s1)CCCCCC2)Nc1ccc(F)cc1F`, -2% (active). Then `CCc1ccc(C(=O)c2cn(CC(=O)Nc3ccc4c(c3)OCO4)c3cc(OC)c(OC)cc3c2=O)cc1`, with 107% (inactive); and `CCc1cccc(-n2nnc(-c3nsc(NC(=O)c4ccc(C)cc4)n3)c2C)c1`, with 53% (inactive). Consider `O=C(Cn1c(=O)n(Cc2ccccc2)c(=O)c2sc3ccccc3c21)NCc1ccccc1Cl`, for which the survival was 125% (inactive).

For `Cc1ccc(-c2nc(N3CCN(c4ccccc4Cl)CC3)c3ccccc3n2)cc1`, the survival was 62% (inactive). Then `CCc1nn2c(=O)cc(COC(=O)C3CCCCC3)nc2s1`, with 72% (inactive); and `CCC1CCCCN1C(=O)c1ccc2c(c1)N(Cc1cccc(Cl)c1)C(=O)c1ccccc1S2(=O)=O` (centres undefined), with 73% (inactive); and `CCCn1c2ccccc2c2cnn(CC(=O)NCc3ccccc3Cl)c(=O)c21`, with 120% (inactive).

Regarding `COc1ccccc1CNC(=O)c1ccc(CN2CC(=O)N3CCCCC3C2=O)cc1` (centres undefined), the survival was 72% (inactive). Regarding `Cc1cc(C)cc(-n2ccnc(NCCc3ccccc3)c2=O)c1`, the survival is 75% (inactive).
